{
  "source": "PubChem BioAssay (Tox21)",
  "note": "Values joined by “and” are separate entries in the source; they are usually repeats but may differ in a detail not shown here. Equal entries are not always repeated. Records with an inconclusive call do not appear. Entries that show only a call come without a potency. Where a structure was tested more than once in an assay, its records may differ in their call. Active and inactive are the calls of the source. Calls follow the shape of the full dose curve. Potency is read from the fitted curve at half-maximal effect.",
  "data": [
    {"assay": "qHTS assay to identify small molecule agonists of the endoplasmic reticulum stress response signaling pathway - cell viability counter screen (AID 1159517); also: nearly all actives have a fitted effect of over 50% in size", "conditions": "ESRE-bla HeLa viability, CellTiter-Glo luminescence, 5 h; series mostly up to 61 µM", "text": "U.S. Tox21 Program National Center for Advancing Translational Sciences [NCATS] NIH Chemical Genomics Center [NCGC] U.S. Environmental Protection Agency [EPA] National Institutes of Environmental Health Sciences [NIEHS] National Toxicology Program [NTP] U.S. Food and Drug Administration [FDA] Tox21 Assay Overview: Endoplasmic Reticulum (ER) plays an important role in cellular signaling, protein folding/maturation, stress response, lipid biosynthesis, calcium storage and release etc. Under stress conditions, proteins in ER misfold or unfold, and leading to the expression of ER stress responsive genes. ER stress has been associated with a variety of pathophysiological conditions such as cancer, inflammation, neurodegenerative diseases, diabetes, ischemic heart disease etc. To identify the compounds that induce ER stress response, an ER stress reporter cell line, CellSensor ESRE-bla HeLa (Life Technologies, Carlsbad, CA) containing a beta-lactamase reporter gene under control of the Endoplasmic reticulum Stress Response Element (ESRE) was used to screen Tox21 10K compound library. The cytotoxicity of the Tox21 compound library against the ESRE-bla HeLa cell line was tested in parallel by measuring cell viability using the CellTiter-Glo assay in the same wells.\nTox21 Assay Protocol Summary: ESRE-bla HeLa cells were dispensed at 1,500 cells/6 uL of assay medium per well into black wall/clear-bottom 1536-well plates using a Multidrop Combi (ThermoFisher Scientific, Waltham, MA) dispenser. After the assay plates were incubated at 37 C and 5% CO2 for an overnight, 23 nL of compounds dissolved in DMSO, positive controls or DMSO only was transferred to the assay plate by a Pintool station (Kalypsys, San Diego, CA). The assay plates were incubated at 37 C and 5% CO2 for 5 hr. One uL of LiveBLAzer B/G FRET substrate (Life Technologies) was added using a FRD (Flying Reagent Dispenser, Aurora Discovery, San Diego, CA) and the plates were incubated at room temperature for 2 hr. Fluorescence intensity (405 nm excitation, 460 nm and 530 nm emissions) was measured using an Envision plate reader (PerkinElmer, Shelton, CT). For cytotoxicity, 4 ul/well of CellTiter-Glo reagent was added into the assay plates using an FRD. After 30 min incubation at room temperature, the luminescence intensity was measured using a ViewLux plate reader (PerkinElmer).", "values": [
      {"smiles": "O=C(O)c1cc(=O)[nH]c(=O)[nH]1", "Potency": "inactive"},
      {"smiles": "CCCCCC=O", "Potency": "inactive"},
      {"smiles": "Cc1ccc(C(C)(C)C)c(O)c1", "Potency": "inactive"},
      {"smiles": "CCCCCCCCCCCCO", "Potency": "inactive"},
      {"smiles": "Nc1ccc(O)c(N)c1", "Potency": "inactive and 54.9 µM (active)"},
      {"smiles": "Cc1ccc(S(=O)(=O)NCl)cc1", "Potency": "inactive"},
      {"smiles": "C=CC(C)(O)CCC=C(C)C", "note": "(stereo not given)", "Potency": "inactive"},
      {"smiles": "Cc1ccc2c(c1)C(=O)OC2=O", "Potency": "inactive"},
      {"smiles": "Nc1ccc2c(c1)C(=O)c1ccccc1C2=O", "Potency": "inactive"},
      {"smiles": "O=C1CCc2ccccc2O1", "Potency": "inactive"},
      {"smiles": "O=C(CCCN1CCC(O)(c2ccc(Cl)cc2)CC1)c1ccc(F)cc1", "Potency": "inactive"},
      {"smiles": "CCCN1C=CN(C)C1", "Potency": "inactive"},
      {"smiles": "CC/C(=C(/CC)c1ccc(O)cc1)c1ccc(O)cc1", "Potency": "54.9 µM (active) and inactive"},
      {"smiles": "O=C(O)COCCN1CCN(C(c2ccccc2)c2ccc(Cl)cc2)CC1", "note": "(stereo not given)", "Potency": "inactive"},
      {"smiles": "NC[C@H](O)c1ccc(O)c(O)c1", "Potency": "inactive"},
      {"smiles": "CC(C)[C@@H]1CC[C@@H](C)CC1=O", "Potency": "inactive"},
      {"smiles": "NCCS(=O)(=O)O", "Potency": "inactive"},
      {"smiles": "IC(I)I", "Potency": "inactive"},
      {"smiles": "O=C(O)c1ccc(O)cc1", "Potency": "inactive"},
      {"smiles": "C=CCNCC=C", "Potency": "inactive"},
      {"smiles": "CC(C)(Oc1ccc(Cl)cc1)C(=O)O", "Potency": "inactive"},
      {"smiles": "Cc1ccc(N)c([N+](=O)[O-])c1", "Potency": "inactive"},
      {"smiles": "CCCCCC1C(=O)CCC1CC(=O)OC", "note": "(stereo not given)", "Potency": "inactive"},
      {"smiles": "O=C(O)CCCC(=O)O", "Potency": "inactive"},
      {"smiles": "FC(F)(F)C(Cl)Br", "note": "(stereo not given)", "Potency": "inactive"},
      {"smiles": "CCCCCCC(C)O", "note": "(stereo not given)", "Potency": "inactive"},
      {"smiles": "COc1ccc(C(=O)c2ccccc2O)c(O)c1", "Potency": "inactive"},
      {"smiles": "O=[Se](O)O", "Potency": "inactive"},
      {"smiles": "C1COCCN1", "Potency": "inactive"},
      {"smiles": "CN(Cc1cnc2nc(N)nc(N)c2n1)c1ccc(C(=O)N[C@@H](CCC(=O)O)C(=O)O)cc1", "Potency": "inactive"},
      {"smiles": "C=CN1CCCC1=O", "Potency": "inactive"},
      {"smiles": "O=C(O)CCCCCCCCCCCC(=O)O", "Potency": "inactive"},
      {"smiles": "CCOC(=O)C(C)Oc1ccc(Oc2cnc3cc(Cl)ccc3n2)cc1", "note": "(stereo not given)", "Potency": "inactive"},
      {"smiles": "COc1ccc(-c2coc3cc(O)cc(O)c3c2=O)cc1", "Potency": "inactive"},
      {"smiles": "CNC[C@H](O)c1ccc(O)c(O)c1", "Potency": "inactive"},
      {"smiles": "CN(C)/N=N/c1nc[nH]c1C(N)=O", "Potency": "inactive"},
      {"smiles": "C1CN(SSN2CCOCC2)CCO1", "Potency": "inactive"},
      {"smiles": "Nc1ccc2c(O)cc(S(=O)(=O)O)cc2c1", "Potency": "inactive"},
      {"smiles": "CC1(C)NC(=O)N(c2ccc([N+](=O)[O-])c(C(F)(F)F)c2)C1=O", "Potency": "inactive"},
      {"smiles": "c1ccc2c(c1)ccc1ncccc12", "Potency": "inactive"}
    ]}
  ]
}
